# Data from PubChem BioAssay (NCATS).
# Records with an inconclusive call do not appear. The source made the active and inactive calls. Calls follow the shape of the dose curve; as a rule, active = well fitted cell-killing curve with a large enough effect; inconclusive = small, poorly fitted or top-dose-only effect, or effect the other way; inactive = no such curve, though single readings can be large or run the other way.
# Test: Quantitative High-Throughput drug screen in 47 multiple myeloma cell lines against the NCATS MIPE library collection: OPM2_DSMZ cell viability assay (AID 1919872); also: nearly all actives have a fitted effect of over 30% in size
# Settings: OPM2 myeloma viability, CellTiter-Glo ATP luminescence, 48 h; series mostly up to 45.8 µM; viability (% of DMSO): at the top concentration
# Summary of the method: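 Myeloma cells (500 per well) were exposed to MIPE 4.0 compounds by pin transfer and incubated 48 hours at 37C, 5% CO2. Viability was read as ATP by CellTiter-Glo luminescence, normalised to DMSO (100%) and media-only (0%) wells.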
# Potency is read from the fitted curve at half-maximal effect.
SMILES,Potency,viability (% of DMSO)
CCC(C)n1ncn(-c2ccc(N3CCN(c4ccc(OC[C@H]5CO[C@](Cn6cncn6)(c6ccc(Cl)cc6Cl)O5)cc4)CC3)cc2)c1=O (stereo not given in full),4690 nM (active),
Cc1n[nH]c(C)c1Cc1sc2c(c1C(=O)N1C[C@H](O)CO1)c(=O)n(C)c(=O)n2CC(C)C,,73.2% (inactive)
CN1CCN(CCCN2c3ccccc3Sc3ccc(C(F)(F)F)cc32)CC1,,95.7% (inactive)
Cc1cc2c(C(C)C)c(O)c(O)c(C=O)c2c(O)c1-c1c(C)cc2c(C(C)C)c(O)c(O)c(C=O)c2c1O,18700 nM (active),
CCn1cc(C(=O)O)c(=O)c2cc(F)c(N3CCNC(C)C3)c(F)c21 (stereo not given),,109% (inactive)
COc1ccc(-c2ccc3c(N4CCOC[C@H]4C)nc(N4CCOC[C@H]4C)nc3n2)cc1CO,20.9 nM (active),
CCCCCCCc1ccc(CCc2cccc(O)c2C(=O)O)cc1,,94.6% (inactive)
O=C(Nc1cccnc1)N1CCC(Cc2cccc(Oc3ccc(C(F)(F)F)cn3)c2)CC1,,97.3% (inactive)
CCCc1nc2c(C)cc(-c3nc4ccccc4n3C)cc2n1Cc1ccc(-c2ccccc2C(=O)O)cc1,,98.7% (inactive)
CC1(C)SCCN(S(=O)(=O)c2ccc(OCC#CCO)cc2)[C@@H]1C(=O)NO,,96% (inactive)
CCCC(CCC)C(=O)O,,100% (inactive)
O=C(Nc1nc2ccccc2n1CCN1CCOCC1)c1cccc([N+](=O)[O-])c1,,130% (inactive)
COc1cc2c(cc1OC)CN(CCc1ccc(NC(=O)c3cccc4c(=O)c5cccc(OC)c5[nH]c34)cc1)CC2,,90.5% (inactive)
O=C(O)COCCN1CCN(C(c2ccccc2)c2ccc(Cl)cc2)CC1 (stereo not given),,117% (inactive)
O=C(C=Cc1ccc(/C=C/C(=O)Nc2ccc(C3=NCCN3)cc2)cc1)Nc1ccc(C2=NCCN2)cc1,662 nM (active),
Cc1ccc(NC(=O)c2cccc(C(C)(C)C#N)c2)cc1Nc1ccc2ncn(C)c(=O)c2c1,16600 nM (active),

# Test: Quantitative High-Throughput drug screen in 47 multiple myeloma cell lines against the NCATS MIPE library collection: KMS11_JCRBsus cell viability assay (AID 1919873); also: nearly all actives have a fitted effect of over 50% in size
# Settings: KMS11 myeloma viability, CellTiter-Glo ATP luminescence, 48 h; series mostly up to 45.8 µM; viability (% of control): at the top concentration
# Summary of the method: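 500 cells/well; MIPE 4.0 drugs pin-transferred; 48 h, 37C, 5% CO2. CellTiter-Glo, 5 min RT, luminescence. Controls: DMSO 100%, media 0%.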
SMILES,Potency,viability (% of control)
COc1cc(Oc2ccnc3cc(OC)c(OC)cc23)ccc1NC(=O)NC(C)c1nccs1 (stereo not given),18700 nM (active),
COc1nc(-c2ccc3c(c2)OCO3)n(-c2ccc(NC(=O)CSc3ccccc3)cc2)n1,,99% (inactive)
COc1ccc(CC2=NN3C([C@@H](CCc4ccccc4)[C@@H](C)O)=NC(C)C3C(=O)N2)cc1OC (stereo not given in full),,97.3% (inactive)
CC(C)OC(=O)C1=CN(C(=O)c2ccc(F)c(F)c2)CC(C)(C)c2c1[nH]c1ccccc21,,95.8% (inactive)
N[C@@H]1CONC1=O,,105% (inactive)
CCn1c(-c2nonc2N)nc2c(C#CC(C)(C)O)ncc(OC[C@H]3CCCNC3)c21,2960 nM (active),
O=c1[nH]cnc2[nH]ncc12,,101% (inactive)
COc1ccccc1[C@H](c1cccc2ccccc12)[C@@](C)(C#N)C(=O)N1CCC(c2cccc(C(F)(F)F)c2)CC1,1050 nM (active),
CCc1ccc(CCOc2ccc(CC3SC(=O)NC3=O)cc2)nc1 (stereo not given),,107% (inactive)
NC(=O)c1cnccn1,,76% (inactive)
Cn1cc(-c2ccc3nnc(C(F)(F)c4ccc5ncccc5c4)n3n2)cn1,,99.3% (inactive)
CCC(C)n1ncn(-c2ccc(N3CCN(c4ccc(OC[C@H]5CO[C@](Cn6cncn6)(c6ccc(Cl)cc6Cl)O5)cc4)CC3)cc2)c1=O (stereo not given in full),1320 nM (active),
C[C@H](NC(=O)Cc1cc(F)cc(F)c1)C(=O)N[C@@H]1C(=O)N(C)c2ccccc2-c2ccccc21,,63.3% (inactive)
Cc1n[nH]c(C)c1Cc1sc2c(c1C(=O)N1C[C@H](O)CO1)c(=O)n(C)c(=O)n2CC(C)C,52.6 nM (active),
CN1CCN(CCCN2c3ccccc3Sc3ccc(C(F)(F)F)cc32)CC1,,109% (inactive)
Cc1cc2c(C(C)C)c(O)c(O)c(C=O)c2c(O)c1-c1c(C)cc2c(C(C)C)c(O)c(O)c(C=O)c2c1O,5900 nM (active),
CCn1cc(C(=O)O)c(=O)c2cc(F)c(N3CCNC(C)C3)c(F)c21 (stereo not given),,127% (inactive)
NNCCc1ccccc1,,104% (inactive)
CCCCCCCc1ccc(CCc2cccc(O)c2C(=O)O)cc1,,85.7% (inactive)
CCCc1nc2c(C)cc(-c3nc4ccccc4n3C)cc2n1Cc1ccc(-c2ccccc2C(=O)O)cc1,,97.1% (inactive)
Cn1cnc2c(F)c(Nc3ccc(Br)cc3Cl)c(C(=O)NOCCO)cc21,,97.1% (inactive)
CCCC(CCC)C(=O)O,,97% (inactive)
Cc1cc(C=c2sc3nc4ccccc4n3c2=O)c(C)n1-c1ccccc1,,112% (inactive)
S=C(NCc1ccc2c(c1)OCO2)N1CCN(c2ncnc3c2oc2ccccc23)CC1,1520 nM (active),
O=C(Nc1nc2ccccc2n1CCN1CCOCC1)c1cccc([N+](=O)[O-])c1,,89.5% (inactive)
COc1cc2c(cc1OC)CN(CCc1ccc(NC(=O)c3cccc4c(=O)c5cccc(OC)c5[nH]c34)cc1)CC2,,81.8% (inactive)
O=C(O)COCCN1CCN(C(c2ccccc2)c2ccc(Cl)cc2)CC1 (stereo not given),,133% (inactive)
O=C(C=Cc1ccc(/C=C/C(=O)Nc2ccc(C3=NCCN3)cc2)cc1)Nc1ccc(C2=NCCN2)cc1,,122% (inactive)
Cc1ccc(NC(=O)c2cccc(C(C)(C)C#N)c2)cc1Nc1ccc2ncn(C)c(=O)c2c1,11800 nM (active),
